Experimental data taken from PubChem BioAssay (NCATS).
Results filed as inconclusive are left out. Calls of active or inactive are those of the source. Calls come from the whole dose curve; as a rule, active = well fitted curve in the direction sought with a large enough effect; inconclusive = small, poorly fitted or top-dose-only effect, or another doubt; inactive = no such curve, though single readings can be large; an effect the other way counts as inactive or inconclusive.

How the values were obtained:
[1] = qHTS of pediatric cancer cell lines to identify multiple opportunities for drug repurposing: Primary screen for TC32 cells (AID 1347089); note: nearly all actives have a fitted effect of over 60% in size
Method in brief: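 A viability screen of TC32 cells was run over 48 h, with primary MIPE doses spanning 0.78 nM–46 µM and NPC doses 0.59 nM–46 µM. ATP luminescence (CellTiter-Glo) served as the read-out.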

[2] = qHTS of pediatric cancer cell lines to identify multiple opportunities for drug repurposing: Primary screen for SJ-GBM2 cells (AID 1347091)
Method in brief: (§1)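 Cell viability, CellTiter-Glo luminescence; 500-1,000 cells/well, 8- or 11-point titration, 48 h compound exposure at 37 degrees C, 5% CO2. Controls: DMSO neutral, bortezomib 2.3 µM final as positive.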

[3] = qHTS of pediatric cancer cell lines to identify multiple opportunities for drug repurposing: Primary screen for A673 cells (AID 1347092); note: nearly all actives have a fitted effect of over 45% in size
Method in brief: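 Titration-based qHTS on A673 cells: MIPE compounds spanned 11 points (0.78 nM to 46 µM final), NPC compounds 8 points (0.59 nM to 46 µM final). Viability after 48 h was measured by ATP luminescence.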

[4] = qHTS of pediatric cancer cell lines to identify multiple opportunities for drug repurposing: Primary screen for SK-N-MC cells (AID 1347093)
Method in brief: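 Metabolically active cells were quantified by ATP-dependent luminescence (CellTiter-Glo, 15 min at room temperature) following 48 h treatment. Cells had been plated at 500-1,000 per well and settled for 5 h beforehand.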

[5] = qHTS of pediatric cancer cell lines to identify multiple opportunities for drug repurposing: Primary screen for BT-37 cells (AID 1347094)
Method in brief: (§2)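 Plated cells (500-1,000 per well, growth media) were allowed to settle for 5 hours, treated with compound dilutions for 48 hours, then lysed with CellTiter-Glo for 15 min at room temperature before luminescence reading.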

[6] = qHTS of pediatric cancer cell lines to identify multiple opportunities for drug repurposing: Primary screen for NB-EBc1 cells (AID 1347095)
Method in brief: as §2

[7] = qHTS of pediatric cancer cell lines to identify multiple opportunities for drug repurposing: Primary screen for DAOY cells (AID 1347090); note: nearly all actives have a fitted effect of over 55% in size
Method in brief: as §1

Measured: Potency
Potency is the fitted concentration of half-maximal effect.

CC(C)c1ccc(Cn2ccc3c4c(N)nc(NC5CC5)nc4ccc32)cc1
active: [1] 4150 nM | [2] 3720 nM | [3] 2960 nM | [4] 743 nM | [5] 12200 nM | [6] 4690 nM

CS(=O)(=O)N1CCN(Cc2cc3nc(-c4cccc5[nH]ncc45)nc(N4CCOCC4)c3s2)CC1
active: [1] 829 nM | [2] 372 nM | [3] 4690 nM | [4] 41.8 nM | [5] 6850 nM | [6] 833 nM

Cc1ccc(C(=O)Nc2ccc(CN3CCN(C)CC3)c(C(F)(F)F)c2)cc1C#Cc1cnc2cccnn12
active: [1] 14700 nM | [2] 3720 nM | [3] 2350 nM | [4] 2350 nM | [5] 6850 nM | [6] 6620 nM

CN(C)CC(C)(C)CNc1nn2c(-c3ccccc3)nnc2cc1C1CCC1
active: [1] 18600 nM | [2] 1180 nM | [3] 743 nM | [4] 469 nM | [5] 863 nM | [6] 264 nM

O=C(C=Cc1c(C(=O)O)[nH]c2cc(Cl)cc(Cl)c12)Nc1ccccc1
not listed: [4] | [7]
inactive: all other assays above

CC(C)(C)OC(=O)Nc1ccc(-c2cc(C(=O)NCCCCCCC(=O)NO)no2)cc1
active: [1] 9300 nM | [2] 1480 nM | [3] 2960 nM | [4] 833 nM | [5] 5440 nM | [6] 1180 nM

Nc1ccc(C(=O)c2cc3c(ccc4ccccc43)[nH]2)cc1
active: [1] 7390 nM | [2] 2350 nM | [3] 2960 nM | [4] 2090 nM | [5] 7690 nM | [6] 1660 nM

CC(C)[C@H](C(=O)Nc1ccc(C(=O)NO)cc1)c1ccccc1
active: [1] 3300 nM | [2] 590 nM | [4] 469 nM | [5] 2170 nM | [6] 526 nM

Clc1ccc2ncc(-c3cccc(NC4CNC4)n3)n2c1
active: [2] 11800 nM | [3] 4690 nM | [4] 7430 nM | [5] 17200 nM | [6] 1480 nM
inactive: [1]

Nc1ccccc1NC(=O)c1ccc(CNC(=O)OCc2cccnc2)cc1
active: [1] 8290 nM | [2] 4180 nM | [3] 1480 nM | [4] 93.5 nM | [5] 3850 nM | [6] 1320 nM

CC(C)c1cnn2c(NCc3ccccc3)cc(N[C@@H](CO)[C@H](O)CO)nc12
active: [1] 1470 nM | [2] 166 nM | [3] 118 nM | [4] 296 nM | [5] 306 nM | [6] 187 nM

COc1cc2ncnc(Nc3ccc(F)c(Cl)c3)c2cc1NC(=O)C=CCN1CCCCC1
inactive: [1]
active: [2] 8330 nM | [3] 18700 nM | [5] 24300 nM | [6] 26400 nM

CN1CCN(Cc2ccc(NC(=O)Nc3ccc(Oc4cc(NC(=O)C5CC5)ncn4)cc3)cc2C(F)(F)F)CC1
active: [1] 294 nM | [2] 372 nM | [3] 148 nM | [4] 332 nM | [5] 544 nM | [6] 935 nM

COc1c(OCCCN2CCOCC2)ccc2c3n(c(=NC(=O)c4cnc(N)nc4)nc12)CCN3
active: [1] 2550 nM | [2] 2040 nM | [3] 162 nM | [4] 28.8 nM | [6] 102 nM

O=C(NCCS(=O)(=O)c1ccc(C(F)(F)F)cn1)c1ccc(Cl)cc1
not listed: [4] | [7]
inactive: all other assays above

C#Cc1cccc(Nc2ncnc3cc(OC)c(OCCCCCCC(=O)NO)cc23)c1
active: [1] 5230 nM | [2] 118 nM | [3] 9.3 nM | [4] 11.8 nM | [5] 611 nM | [6] 148 nM

CC(C)c1ccccc1Cc1cc(C(=O)Nc2ccc(S(=O)(=O)c3ccccc3C(C)(C)C)cc2)c(O)c(O)c1O
inactive: [1]
active: [2] 2960 nM | [3] 18700 nM | [5] 24300 nM | [6] 2350 nM

OCCCNc1cc(-c2ccnc(Nc3cccc(Cl)c3)n2)ccn1
active: [1] 370 nM | [2] 83.3 nM | [4] 105 nM | [5] 243 nM | [6] 93.5 nM

C[C@]1(CO)CN(c2cc(C(=O)Nc3ccc4c(c3)-c3c(c(C(N)=O)nn3-c3ccc(F)cc3)CC4)c(Cl)cn2)C[C@@]1(C)CO
active: [1] 18600 nM | [2] 6620 nM | [3] 9350 nM | [4] 1480 nM | [5] 5440 nM | [6] 5900 nM

Cc1c(NC(=O)OC[C@@H]2COCCN2)cn2ncnc(Nc3ccc4c(cnn4Cc4cccc(F)c4)c3)c12
inactive: [1]
active: [3] 46.9 nM | [4] 93.5 nM

CC1(C)O[C@@H]2C[C@@H]3[C@H]4C[C@@H](F)C5=CC(=O)C=C[C@]5(C)[C@@]4(F)[C@@H](O)C[C@]3(C)[C@]2(C(=O)CO)O1
inactive: [1] | [5] | [6]
active: [4] 9350 nM

CC(C)(C)NC(=O)[C@H]1CN(Cc2cccnc2)CCN1C[C@@H](O)C[C@@H](Cc1ccccc1)C(=O)N[C@H]1c2ccccc2C[C@H]1O
inactive: [1]
active: [3] 743 nM | [4] 118 nM

CNC(=O)c1ccc(-c2cnc3ncc(Cc4ccc5ncccc5c4)n3n2)cc1F
inactive: [1] | [5]

Cc1c(C)n(Cc2ccc(-c3ccccc3C(=O)O)cc2)c2ccc(C(=O)N[C@@H](C)c3ccc([N+](=O)[O-])cc3)cc12
active: [7] 29.6 nM | [2] 23500 nM | [3] 148 nM | [4] 18.7 nM | [5] 968 nM

CC(C)c1noc(N2CCC(COc3ccc(-c4ccc(S(C)(=O)=O)cc4)nc3)CC2)n1
inactive: [1] | [2] | [4] | [6]

O=C(Cc1ccc(-c2ccc(OCCN3CCOCC3)cc2)cn1)NCc1ccccc1
active: [7] 37.2 nM | [2] 18.7 nM | [3] 23.5 nM | [4] 26.4 nM | [5] 68.5 nM | [6] 14.8 nM

CC1(C)CC(=O)c2c(C(F)(F)F)nn(-c3ccc(C(N)=O)c(NC4CCC(OC(=O)CN)CC4)c3)c2C1 (centres undefined)
active: [1] 739 nM | [3] 235 nM | [4] 166 nM | [6] 296 nM

Cc1[nH]c2ccccc2c1CCNCc1ccc(C=CC(=O)NO)cc1
active: [7] 469 nM | [2] 148 nM | [3] 148 nM | [4] 148 nM | [5] 273 nM | [6] 372 nM

CCCCCN(CCC12CC3CC(CC(C3)C1)C2)C(=O)NCCCc1ccncc1
inactive: [1]
active: [3] 18700 nM | [4] 16600 nM | [5] 24300 nM | [6] 20900 nM

CC1(C)OC2=C(C(=O)c3ccccc3C2=O)[C@H](NCc2ccccc2)[C@H]1O
active: [7] 5900 nM | [2] 7430 nM | [3] 469 nM | [4] 1480 nM | [5] 8630 nM | [6] 2350 nM

Cc1cnc(-c2cnc(NCCNc3ccc(C#N)cn3)nc2-c2ccc(Cl)cc2Cl)[nH]1
inactive: [1] | [5]
active: [4] 105 nM

CC(C)c1cc(-c2n[nH]c(=O)n2-c2ccc3c(ccn3C)c2)c(O)cc1O
active: [1] 131 nM | [4] 52.6 nM | [5] 122 nM | [6] 93.5 nM

Cc1ccc(C(N)=O)cc1Nc1nccc(-c2cn(C(C)C)c3cnccc23)n1
active: [7] 11800 nM | [2] 7430 nM | [3] 3720 nM | [4] 5900 nM | [5] 9680 nM | [6] 4180 nM

CCCCCCCCCC(=O)N[C@@H](Cc1c[nH]c2ccccc12)C(=O)N[C@H](CC(N)=O)C(=O)N[C@@H](CC(=O)O)C(=O)N[C@@H]1C(=O)NCC(=O)N[C@@H](CCCN)C(=O)N[C@@H](CC(=O)O)C(=O)N[C@H](C)C(=O)N[C@@H](CC(=O)O)C(=O)NCC(=O)N[C@H](CO)C(=O)N[C@@H]([C@@H](C)CC(=O)O)C(=O)N[C@@H](CC(=O)c2ccccc2N)C(=O)O[C@@H]1C
not listed: [1]
inactive: all other assays above

C[C@@H]1CN(CC(=O)Nc2ccc3c(c2)Cc2cccc(-c4cc(=O)cc(N5CCOCC5)o4)c2S3)C[C@H](C)O1
inactive: [1]
active: [3] 14800 nM | [4] 4180 nM | [6] 18700 nM

Cc1cc(C(=O)N2CCN(c3cccc(Cl)c3)CC2)n(-c2ccccc2)n1
active: [1] 2940 nM | [3] 590 nM | [4] 118 nM | [5] 6110 nM | [6] 66.2 nM

COc1cc(=C2C=c3ccccc3=N2)[nH]c1=Cc1[nH]c(C)cc1C
active: [7] 14800 nM | [2] 1180 nM | [3] 4690 nM | [4] 3720 nM | [5] 7690 nM | [6] 743 nM
